Measured values taken from PubChem BioAssay AID1159580 (chemical genetic matrix, 2015).
The whole screen tested about 5,500 compounds, of which about 2,000 (36%) were called active. Inconclusive results (about 18%) are left out. Cut-off read from the data, not from the text of the source: active = normalized growth mostly below about 0.91 (no sharp cut-off); inconclusive = no clear call, values can overlap the other calls; inactive = mostly above about 0.92. The list shows a part of the results.

Assay: chemical genetic growth profiling, strain panel (AID 1159580);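 note: tested at 20 µM; growth read once vehicle control cultures reached saturation at 30 °C; 1 = growth at the plate median or of vehicle wells; lower values mean less growth of the strain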
Settings: growth OD

Measured: normalized growth

CC1(C)S[C@@H]2[C@H](NC(=O)COc3ccccc3)C(=O)N2[C@H]1C(=O)O
inactive: S. cerevisiae deletion strains, locus YJR075W, strain HOC1, active compounds read low 1 | S. cerevisiae deletion strains, locus YKL009W, strain mrt4, active compounds read low 1.03 | S. cerevisiae deletion strains, locus YKL068W, active compounds read low 1.02 | S. cerevisiae deletion strains, locus YKL085W, strain MDH1 (second series), active compounds read low 1.01 | S. cerevisiae deletion strains, locus YKL085W, strain MDH1, active compounds read low 1.01 | S. cerevisiae deletion strains, locus YKL160W, strain elf1, active compounds read low 0.977 | S. cerevisiae deletion strains, locus YKL190W, strain CNB1, active compounds read low 0.992 | S. cerevisiae deletion strains, locus YKR001C, strain vps1, active compounds read low 1.03 | S. cerevisiae deletion strains, locus YKR026C, strain gcn3, active compounds read low 0.983 | S. cerevisiae deletion strains, locus YKR091W, strain srl3, active compounds read low 0.991 | S. cerevisiae deletion strains, locus YLL001W, strain dnm1, active compounds read low 0.935 | S. cerevisiae deletion strains, locus YLL026W, active compounds read low 0.983 | S. cerevisiae deletion strains, locus YLL041C, strain sdh2, active compounds read low 0.999 | S. cerevisiae deletion strains, locus YLR027C, strain aat2, active compounds read low 0.973 | S. cerevisiae deletion strains, locus YLR039C, strain RIC1, active compounds read low 1.04 | S. cerevisiae deletion strains, locus YLR058C, strain SHM2, active compounds read low 1 | S. cerevisiae deletion strains, locus YLR102C, strain apc9, active compounds read low 1.02 | S. cerevisiae deletion strains, locus YLR113W, strain HOG1, active compounds read low 0.994 | S. cerevisiae deletion strains, locus YLR221C, strain rsa3, active compounds read low 1.01 | S. cerevisiae deletion strains, locus YLR258W, strain gsy2, active compounds read low 0.999 | S. cerevisiae deletion strains, locus YLR262C, strain YPT6 (second series), active compounds read low 0.968 | S. cerevisiae deletion strains, locus YLR262C, strain YPT6, active compounds read low 1.04 | S. cerevisiae deletion strains, locus YLR268W, strain sec22, active compounds read low 1.03 | S. cerevisiae deletion strains, locus YLR320W, strain mms22, active compounds read low 0.99 | S. cerevisiae deletion strains, locus YLR330W, strain CHS5, active compounds read low 1 | S. cerevisiae deletion strains, locus YLR342W, strain FKS1 (second series), active compounds read low 0.976 | S. cerevisiae deletion strains, locus YLR342W, strain FKS1, active compounds read low 0.975 | S. cerevisiae deletion strains, locus YLR357W, strain rsc2, active compounds read low 0.992 | S. cerevisiae deletion strains, locus YLR370C, strain arc18, active compounds read low 1 | S. cerevisiae deletion strains, locus YLR371W, strain rom2, active compounds read low 1.02 | S. cerevisiae deletion strains, locus YLR384C, strain iki3, active compounds read low 0.98 | S. cerevisiae deletion strains, locus YLR418C, strain cdc73, active compounds read low 1.06 | S. cerevisiae deletion strains, locus YML016C, strain PPZ1, active compounds read low 1.01 | S. cerevisiae deletion strains, locus YML032C, strain rad52, active compounds read low 1.04 | S. cerevisiae deletion strains, locus YML120C, strain ndi1, active compounds read low 0.995 | S. cerevisiae deletion strains, locus YML124C, strain tub3, active compounds read low 1.03 | S. cerevisiae deletion strains, locus YMR058W, strain fet3, active compounds read low 0.988 | S. cerevisiae deletion strains, locus YMR078C, strain ctf18, active compounds read low 1.02 | S. cerevisiae deletion strains, locus YMR125W, strain sto1, active compounds read low 1.01 | S. cerevisiae deletion strains, locus YMR129W, active compounds read low 0.998 | S. cerevisiae deletion strains, locus YMR205C, strain PFK2, active compounds read low 0.994 | S. cerevisiae deletion strains, locus YMR223W, strain ubp8, active compounds read low 1.02 | S. cerevisiae deletion strains, locus YMR231W, strain pep5, active compounds read low 1.01 | S. cerevisiae deletion strains, locus YMR263W, strain SAP30, active compounds read low 1 | S. cerevisiae deletion strains, locus YMR307W, strain GAS1, active compounds read low 0.989 | S. cerevisiae deletion strains, locus YNL067W, strain RPL9B, active compounds read low 1.01 | S. cerevisiae deletion strains, locus YNL071W, strain lat1, active compounds read low 1 | S. cerevisiae deletion strains, locus YNL128W, strain TEP1, active compounds read low 1.01 | S. cerevisiae deletion strains, locus YNL153C, strain GIM3, active compounds read low 1 | S. cerevisiae deletion strains, locus YNL183C, strain NPR1, active compounds read low 0.937 | S. cerevisiae deletion strains, locus YNL209W, strain ssb2, active compounds read low 1 | S. cerevisiae deletion strains, locus YNL233W, strain BNI4, active compounds read low 1.01 | S. cerevisiae deletion strains, locus YNL248C, strain rpa49, active compounds read low 1.03 | S. cerevisiae deletion strains, locus YNL250W, strain rad50, active compounds read low 1.03 | S. cerevisiae deletion strains, locus YNL271C, strain bni1, active compounds read low 1.02 | S. cerevisiae deletion strains, locus YNL298W, strain CLA4, active compounds read low 1.04 | S. cerevisiae deletion strains, locus YNL307C, strain MCK1, active compounds read low 1.03 | S. cerevisiae deletion strains, locus YNL322C, strain KRE1 (second series), active compounds read low 0.997 | S. cerevisiae deletion strains, locus YNL322C, strain KRE1, active compounds read low 1 | S. cerevisiae deletion strains, locus YNR049C, strain mso1, active compounds read low 0.994 | S. cerevisiae deletion strains, locus YNR052C, strain pop2, active compounds read low 1.01 | S. cerevisiae deletion strains, locus YOL006C, strain TOP1, active compounds read low 1.05 | S. cerevisiae deletion strains, locus YOL012C, strain htz1 1.38 | S. cerevisiae deletion strains, locus YOL147C, strain pex11, active compounds read low 1.02 | S. cerevisiae deletion strains, locus YOR001W, strain rrp6, active compounds read low 0.983 | S. cerevisiae deletion strains, locus YOR061W, strain CKA2, active compounds read low 1.02 | S. cerevisiae deletion strains, locus YOR069W, strain VPS5, active compounds read low 1 | S. cerevisiae deletion strains, locus YOR070C, strain gyp1, active compounds read low 1 | S. cerevisiae deletion strains, locus YOR080W, strain dia2, active compounds read low 0.986 | S. cerevisiae deletion strains, locus YOR083W, strain WHI5, active compounds read low 0.954 | S. cerevisiae deletion strains, locus YOR106W, strain vam3, active compounds read low 0.963 | S. cerevisiae deletion strains, locus YOR136W, strain idh2, active compounds read low 1.03 | S. cerevisiae deletion strains, locus YOR144C, strain elg1, active compounds read low 1.02 | S. cerevisiae deletion strains, locus YOR184W, strain ser1, active compounds read low 1.04 | S. cerevisiae deletion strains, locus YOR231W, strain MKK1, active compounds read low 1.02 | S. cerevisiae deletion strains, locus YOR265W, strain rbl2, active compounds read low 1 | S. cerevisiae deletion strains, locus YOR270C, strain vph1, active compounds read low 1.01 | S. cerevisiae deletion strains, locus YOR290C, strain snf2, active compounds read low 1.01 | S. cerevisiae deletion strains, locus YOR316C, strain cot1, active compounds read low 1.02 | S. cerevisiae deletion strains, locus YPL051W, strain arl3, active compounds read low 0.982 | S. cerevisiae deletion strains, locus YPL055C, strain LGE1, active compounds read low 1.01 | S. cerevisiae deletion strains, locus YPL078C, strain atp4, active compounds read low 0.955 | S. cerevisiae deletion strains, locus YPL106C, strain sse1, active compounds read low 0.998 | S. cerevisiae deletion strains, locus YPL240C, strain hsp82, active compounds read low 1 | S. cerevisiae deletion strains, locus YPL241C, strain CIN2, active compounds read low 1 | S. cerevisiae deletion strains, locus YPL256C, strain CLN2, active compounds read low 0.968 | S. cerevisiae deletion strains, locus YPR119W, strain clb2, active compounds read low 1.02 | S. cerevisiae deletion strains, locus YPR141C, strain kar3, active compounds read low 1.03 | S. cerevisiae deletion strains, locus YPR163C, strain tif3, active compounds read low 1.04 | S. cerevisiae deletion strains, locus YPR167C, strain met16, active compounds read low 1.02 | S. cerevisiae deletion strains, strain wtn01, active compounds read low 1.02 | S. cerevisiae strains, strain wild type, active compounds read low 1.01
